Anthrax LF inh2 – anthrax lethal factor protease inhibition | P15917 | multiplex microsphere protease cleavage assay, LF | inhibition, % at 10 µM | 0.12% of 360,000 active; note: plate controls were buffer without enzyme for full effect and enzyme alone for no effect
Target sequence (P15917 whole entry, looked up): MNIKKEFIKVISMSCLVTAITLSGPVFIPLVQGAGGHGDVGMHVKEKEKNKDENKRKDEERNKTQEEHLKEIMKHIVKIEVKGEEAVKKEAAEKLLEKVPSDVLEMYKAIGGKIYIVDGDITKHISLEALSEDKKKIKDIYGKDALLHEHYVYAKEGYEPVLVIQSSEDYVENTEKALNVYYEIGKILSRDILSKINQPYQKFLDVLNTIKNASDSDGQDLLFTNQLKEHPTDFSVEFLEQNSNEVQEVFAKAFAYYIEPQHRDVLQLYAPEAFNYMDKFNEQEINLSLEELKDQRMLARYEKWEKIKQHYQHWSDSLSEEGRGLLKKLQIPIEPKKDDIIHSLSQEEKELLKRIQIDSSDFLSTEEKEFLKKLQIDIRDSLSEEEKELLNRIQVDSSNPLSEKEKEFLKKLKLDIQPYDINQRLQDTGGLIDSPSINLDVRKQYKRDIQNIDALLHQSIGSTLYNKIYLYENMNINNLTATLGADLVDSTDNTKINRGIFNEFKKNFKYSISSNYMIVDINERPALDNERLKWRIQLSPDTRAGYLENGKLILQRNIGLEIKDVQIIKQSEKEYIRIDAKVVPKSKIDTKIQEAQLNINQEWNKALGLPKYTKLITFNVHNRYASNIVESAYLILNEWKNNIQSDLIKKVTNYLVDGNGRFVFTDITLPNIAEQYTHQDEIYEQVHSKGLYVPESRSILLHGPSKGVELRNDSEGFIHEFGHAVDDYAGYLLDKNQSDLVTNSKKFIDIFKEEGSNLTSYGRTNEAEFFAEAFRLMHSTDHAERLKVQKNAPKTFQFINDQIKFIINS
BoNT-A LC inh2 – inhibitors of Botulinum neurotoxin A light chain protease. inhibition, % at 10 µM. 0.17% of 360,000 active. multiplex microsphere protease substrate cleavage, flow cytometry; note: plate controls were buffer without enzyme for full effect and enzyme alone for no effect
SSB-PriA inh – blocks PriA binding to SSB C-terminal tail. AlphaScreen SSBct-PriA binding, biotinylated peptide. inhibition, % at 33 µM. 0.6% of 430,000 active. AID 1272365; in the data active = inhibition mostly above about 37%, no sharp cut-off; inactive = mostly below about 20%;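 note: plate controls were negative control peptide for no effect and reference peptide for full effect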
Bead autofluor – flagged as autofluorescent in microsphere protease counterscreen; AID 624483; fluorescence intensity (no concentration beside the values); 3.1% of 360,000 active; compound autofluorescence counterscreen, microsphere flow cytometry; active compounds read high; in the data active = fluorescence intensity above about 16000; inconclusive = no clear call, values can overlap the other calls
BoNT-F LC inh – BoNT F light chain protease inhibition | Multiplex microsphere protease cleavage assay, flow cytometry | inhibition, % at 10 µM | 0.22% of 360,000 active; in the data active = inhibition above about 35%, passing the limit was not always enough; inconclusive = no clear call, values can overlap the other calls; note: plate controls were buffer without enzyme for full effect and enzyme alone for no effect
An asterisk follows results filed as active. Only some compounds are listed: those with a hit (about 3.1% of all), similar ones and a draw of the others. Cut-off read from the data, not from the text of the source, unless noted: active = inhibition above about 30%; inconclusive = no clear call, values can overlap the other calls; inactive = below that.

Results for COc1cccc(CNCCSc2nnnn2C)c1OC ?
Anthrax LF inh2: -2; BoNT-A LC inh2: -2; SSB-PriA inh: -10; Bead autofluor: 22850*; BoNT-F LC inh: -6

Results for Cc1ccc(-n2nnc3c(=O)oc4ccccc4c32)cc1 ?
SSB-PriA inh: -26

How did CSc1ccccc1NC(=O)Nc1cccc(F)c1 do in these assays?
Anthrax LF inh2: 1; BoNT-A LC inh2: 0; SSB-PriA inh: -19; Bead autofluor: 2526; BoNT-F LC inh: -2

How did CNC(=O)C(=O)NN=Cc1ccccn1 do in these assays?
SSB-PriA inh: -10

Results for Cc1cc(C)n(-c2ncc3c(n2)N(CCO)CCOC3=O)n1 ?
Anthrax LF inh2: 4; BoNT-A LC inh2: 2; SSB-PriA inh: -2; Bead autofluor: 3742; BoNT-F LC inh: 35*

How did CCCC(=O)c1cc(F)c(N2CCN(C(=O)OCC)CC2)cc1C do in these assays?
Anthrax LF inh2: 0; BoNT-A LC inh2: 0; SSB-PriA inh: -31; Bead autofluor: 8786; BoNT-F LC inh: -10

What do the screens show for `CCn1c(SCc2cc(=O)[nH]c3ccccc23)nc2c1c(=O)n(C)c(=O)n2C`?
Anthrax LF inh2: -2; BoNT-A LC inh2: -4; SSB-PriA inh: -7; Bead autofluor: 24332*; BoNT-F LC inh: -9

Results for CCOc1ccc(NC(=O)CC2C(=O)N(c3ccccc3)C(=O)N2Cc2ccccn2)cc1 (stereo unspecified) ?
Anthrax LF inh2: -1; BoNT-A LC inh2: inconclusive; SSB-PriA inh: -8; Bead autofluor: 22858*; BoNT-F LC inh: 5

What do the screens show for `Cc1ccc(S(=O)(=O)N2CCCCC2CCNC(=O)C(=O)NCCc2c[nH]c3ccccc23)cc1` (stereo unspecified)?
SSB-PriA inh: 7

How did Cc1sc2c(c1C)C(c1ccc(C(C)(C)C)cc1)=NCC(=O)N2CC(=O)Nc1nccs1 do in these assays?
Anthrax LF inh2: -2; BoNT-A LC inh2: -1; SSB-PriA inh: -2; Bead autofluor: 22414*; BoNT-F LC inh: -3

How did O=C(Cn1ncn2nc(-c3ccccc3)cc2c1=O)Nc1ccc(F)cc1F do in these assays?
SSB-PriA inh: -8

What do the screens show for `O=C(Nc1nc(-c2ccccn2)cs1)c1ccc(NC(=O)c2cccs2)cc1`?
SSB-PriA inh: 97*

Results for O=C(c1cc(-c2ccco2)on1)N1CCN(C(c2ccccc2)c2ccccc2)CC1 ?
Anthrax LF inh2: -6; BoNT-A LC inh2: 4; SSB-PriA inh: 7; Bead autofluor: 21890*; BoNT-F LC inh: 2

Results for FC(F)(F)c1cccc(CN2CCN(c3ncccn3)CC2)c1 ?
Anthrax LF inh2: -10; BoNT-A LC inh2: 0; SSB-PriA inh: -9; Bead autofluor: 4407; BoNT-F LC inh: 2

What do the screens show for `COc1ccc(S(=O)(=O)C2CCN(C(=O)c3ccoc3)CC2)cc1`?
SSB-PriA inh: -11

Results for COc1ccccc1NC(=O)CSc1ccc(-c2ccncc2)nn1 ?
SSB-PriA inh: 18

How did CCN1C(=O)/C(=C2\SC(=S)N(c3c(C)n(C)n(-c4ccccc4)c3=O)C2=O)c2ccccc21 do in these assays?
Anthrax LF inh2: -12; BoNT-A LC inh2: inconclusive; SSB-PriA inh: 2; Bead autofluor: 20899*; BoNT-F LC inh: 8

What do the screens show for `O=C(c1ccco1)N1CCc2ccc(NS(=O)(=O)c3ccc4c(c3)OCCO4)cc21`?
SSB-PriA inh: 13

How did COCCn1c(SCC(=O)N2CCCCC2)nc2ccccc2c1=O do in these assays?
Anthrax LF inh2: -1; BoNT-A LC inh2: 0; SSB-PriA inh: -4; Bead autofluor: 10371; BoNT-F LC inh: 0

What do the screens show for `NC(=O)CNC1CC(=O)N(CCc2ccccc2)C1=O` (stereo unspecified)?
Anthrax LF inh2: -2; BoNT-A LC inh2: 0; SSB-PriA inh: -2; Bead autofluor: 23483*; BoNT-F LC inh: 0

What do the screens show for `Cc1ccccc1NS(=O)(=O)c1cc(C(=O)N2CCCC2)ccc1C`?
SSB-PriA inh: -5

What do the screens show for `COc1ccc(CC(=O)Nc2nnc(-c3cc(C)nn3C)o2)cc1`?
SSB-PriA inh: 5

Results for O=[N+]([O-])c1nn(-c2ccccc2)n(O)c1=NC1CCCCC1 ?
SSB-PriA inh: 52

What do the screens show for `O=C(COc1ccc(Cl)cc1Cl)NCc1nnc(SCC(=O)c2ccccc2)n1-c1ccc(Cl)c(Cl)c1`?
SSB-PriA inh: -4

How did O=C1C2C3CC(C(Br)C3Br)C2C(=O)N1CC1CCCO1 (stereo unspecified) do in these assays?
Anthrax LF inh2: -6; BoNT-A LC inh2: -9; SSB-PriA inh: 1; Bead autofluor: 4187; BoNT-F LC inh: inconclusive

What do the screens show for `Cc1n[nH]c(=S)n1/N=C/c1ccccc1OCc1ccc(Cl)cc1`?
Anthrax LF inh2: 1; BoNT-A LC inh2: inconclusive; Bead autofluor: 19713*; BoNT-F LC inh: -2

How did Brc1cccc(C=Nn2cnnc2)c1 do in these assays?
SSB-PriA inh: 1

What do the screens show for `Clc1cccc(Oc2cnc3ccccc3n2)c1`?
Anthrax LF inh2: -1; BoNT-A LC inh2: 1; SSB-PriA inh: -43; Bead autofluor: 16039; BoNT-F LC inh: 1

Results for CN(c1ccccc1)C(c1ccc(F)cc1)c1nnnn1CC1CCCO1 (stereo unspecified) ?
Anthrax LF inh2: -1; BoNT-A LC inh2: 0; SSB-PriA inh: -26; Bead autofluor: 16681*; BoNT-F LC inh: -2

What do the screens show for `CCC(=NNC(=O)c1ccccc1)c1c(O)n(C2CCCCC2)c(=O)[nH]c1=O`?
SSB-PriA inh: 1

What do the screens show for `CC1=C(C(=O)Nc2ccccc2)C(c2cccc([N+](=O)[O-])c2)Nc2nc3ccccc3n21` (stereo unspecified)?
Anthrax LF inh2: -2; BoNT-A LC inh2: -3; SSB-PriA inh: -3; Bead autofluor: 23880*; BoNT-F LC inh: -3

Results for CCOc1ccc(N2CSC(=S)N(c3ccc(OCC)cc3)C2)cc1 ?
Anthrax LF inh2: 32*; BoNT-A LC inh2: 0; SSB-PriA inh: 0; Bead autofluor: 3691; BoNT-F LC inh: inconclusive

What do the screens show for `O=C(CSc1nnnn1C1CCCCC1)NCc1ccc2c(c1)OCO2`?
Anthrax LF inh2: -4; BoNT-A LC inh2: 1; SSB-PriA inh: 0; Bead autofluor: 7097; BoNT-F LC inh: 1

How did O=C1CC(C(=O)N(c2ccc(F)cc2)C(C(=O)NC2CCCC2)c2ccccn2)CS1 (stereo unspecified) do in these assays?
Anthrax LF inh2: -1; BoNT-A LC inh2: 1; SSB-PriA inh: -19; Bead autofluor: 22756*; BoNT-F LC inh: 0

What do the screens show for `Cc1ccc(N2C(=O)CSC2c2c(F)cccc2Cl)cc1` (stereo unspecified)?
Anthrax LF inh2: -11; BoNT-A LC inh2: inconclusive; SSB-PriA inh: -15; Bead autofluor: 17035*; BoNT-F LC inh: 13

How did Cn1cccc1C=NNC(=O)C1COc2ccc(C(C)(C)C)cc2O1 (stereo unspecified) do in these assays?
SSB-PriA inh: 39*

Results for Cc1ccccc1-c1nc(CS(=O)(=O)CC(=O)NCCCN2CCCC2)c(C)o1 ?
Anthrax LF inh2: -3; BoNT-A LC inh2: 0; SSB-PriA inh: -6; Bead autofluor: 5990; BoNT-F LC inh: -12

What do the screens show for `CN1CCN(/C=N/c2c(C#N)cnn2Cc2ccccc2)CC1`?
Anthrax LF inh2: -5; BoNT-A LC inh2: inconclusive; Bead autofluor: 20606*; BoNT-F LC inh: -3

What do the screens show for `CCOC(=O)c1nn(-c2ccccc2)c(C#N)c1N`?
Anthrax LF inh2: -1; BoNT-A LC inh2: 0; SSB-PriA inh: -9; Bead autofluor: 2015; BoNT-F LC inh: -1

What do the screens show for `Cn1c(=O)c2c(SCC(=O)N3CCCC3)nc(-c3cccc([N+](=O)[O-])c3)nc2n(C)c1=O`?
SSB-PriA inh: -10

What do the screens show for `Cc1ccc(-c2nc(NCc3ccco3)c3ccccc3n2)cc1`?
Anthrax LF inh2: -2; BoNT-A LC inh2: 0; SSB-PriA inh: -19; Bead autofluor: 2547; BoNT-F LC inh: -2

Results for CCN(CC)NC(=S)Nc1ccccc1 ?
Anthrax LF inh2: -2; BoNT-A LC inh2: 1; SSB-PriA inh: -4; Bead autofluor: 22619*; BoNT-F LC inh: 2

Results for O=C(O)CSc1ncnc2nc[nH]c12 ?
Anthrax LF inh2: 0; BoNT-A LC inh2: 0; SSB-PriA inh: -2; Bead autofluor: 20292*; BoNT-F LC inh: 0

Screening results deposited in PubChem by several laboratories.
